{"source": "PubChem BioAssay AID623868", "about": "(Vanderbilt High Throughput Screening Facility, 2012)", "note": "In all, about 2,100 compounds went through this assay and about 760 (36%) were called active. These entries were drawn from the full list. Values without a mark were called inactive.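 How the source made its calls: active means thallium-flux fluorescence traces judged by eye to show enhanced or reduced glutamate response, manual score 1 or -1, so both directions (some results past the limit were not filed as active); inactive means the rest, including fluorescent or raised-baseline compounds.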", "data": [{"assay": "thallium influx changes without GIRK channels – cell-based, HEK-293 rmGlu8, no GIRK, thallium flux, counter-screen for GIRK activator project, confirmation (AID 623868);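 further: extra codes mark interference with 3 for fluorescent and 4 for baseline rise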", "conditions": "thallium flux fluorescence, at 10 µM, actives lie on both sides, codes: 1 enhancer, -1 blocker, 0 none, thallium stimulus containing EC20 glutamate", "values": [{"compound": "CCOC(=O)/C(=C\\C=C1/Sc2cc(OCC)c(OCC)cc2N1CC)C(C)=O", "manual score": 3}, {"compound": "CC(C)CC(=O)Nc1ccccc1-c1nnn(CC(=O)N2CCc3ccccc3C2)n1", "manual score": 0}, {"compound": "COCC(C)OC(=O)c1c(N)n(CC(C)C)c2nc3ccccc3nc12", "note": "(stereo not given)", "manual score": 0}, {"compound": "Cc1onc(-c2c(F)cccc2Cl)c1C(=O)OCn1nnc2ccccc2c1=O", "manual score": 0}, {"compound": "CCCCCn1nc(-c2ccccc2)c2nc3ccccc3nc21", "manual score": 3}, {"compound": "NC(=O)c1noc(C(=O)N(CC(=O)NC2CCCC2)Cc2ccc3c(c2)OCO3)c1N", "manual score": 0}, {"compound": "C=CCn1c(-c2cccs2)nc2ccccc21", "manual score": 0}, {"compound": "O=C1N=C(c2ccccc2)S/C1=C\\c1cccs1", "manual score": 3}, {"compound": "Cc1ccc2c(Cl)cc(Cl)c(OCC(=O)NCc3ccco3)c2n1", "manual score": "1 (active)"}, {"compound": "COc1ccc2nc(NC(=S)N(C)C)sc2c1", "manual score": "1 (active)"}, {"compound": "O=S(=O)(Nc1ccccc1N1CCCCC1)c1ccc(Cl)s1", "manual score": "1 (active)"}, {"compound": "O=C(NC(=S)Nc1ccccn1)c1ccco1", "manual score": "1 (active)"}, {"compound": "Cc1cccc(C(=O)CC(=O)c2cc(Cl)ccc2O)c1", "manual score": 0.5}, {"compound": "O=C(NC(=S)Nc1ccccc1)c1csnn1", "manual score": "1 (active)"}, {"compound": "COc1ccc(/C=C/c2nc3sc4c(c3c(=O)o2)CCC4)cc1", "manual score": 3}, {"compound": "Cc1ccccc1C(=O)NC(=S)NCCc1ccccc1", "manual score": 0}, {"compound": "O=c1[nH]c(NCCO)nc2c1C1(CCCCC1)Cc1ccccc1-2", "manual score": 0}, {"compound": "CCCCN(C)C1=Nc2cccc3cccc1c23", "manual score": 0}, {"compound": "COc1ccc(-c2cc(C(F)(F)F)c3c(n2)sc2c(O)cc(=O)[nH]c23)c(OC)c1", "manual score": 0}, {"compound": "CCc1cc2cc(C)ccc2nc1SCC(=O)N1CCN(C(=O)c2ccco2)CC1", "manual score": 0}, {"compound": "Cc1ccc2nsnc2c1NC(=S)NC(=O)c1ccco1", "manual score": "1 (active)"}, {"compound": "Cc1csc(NC(=O)C(Cc2ccccc2)n2cccc2)n1", "note": "(stereo not given)", "manual score": 0}, {"compound": "COC(=O)c1c(NC(=S)NC(=O)c2ccco2)sc2c1CCCC2", "manual score": 0}, {"compound": "CC1CCN(CC(O)COC2CCC(C(C)(C)C)CC2)CC1", "note": "(stereo not given)", "manual score": 0}, {"compound": "O=C(COc1ccccc1)NC(=S)N1CCc2ccccc21", "manual score": "1 (active)"}, {"compound": "O=C(NC(=S)NCc1ccccc1)c1ccccc1F", "manual score": "1 (active)"}, {"compound": "O=C(Oc1ccccc1C(=S)N1CCCCC1)c1cc([N+](=O)[O-])cc([N+](=O)[O-])c1", "manual score": 0}, {"compound": "Fc1ccc2nc(Nc3nc4c(F)cc(F)cc4s3)sc2c1", "manual score": "1 (active)"}, {"compound": "CCCOc1ccc(NCC(=O)Nc2ccc(C)cc2C)cc1", "manual score": 0}, {"compound": "COc1ccccc1-c1ccc(NC2CCCC2)nn1", "manual score": "-1 (active)"}, {"compound": "COc1cccc(NC(=O)Cn2cc(C#N)c3ccccc32)c1", "manual score": 0}, {"compound": "COc1ccc(OCc2nc(N)nc(Nc3ccccc3)n2)cc1", "manual score": 0}, {"compound": "CCN(CC)CC(O)COCCC12CC3CC(CC(C3)C1)C2", "note": "(stereo not given)", "manual score": 0}, {"compound": "COc1ccc(CNCCC(c2ccc(F)cc2)c2ccc(OC)cc2)cc1", "note": "(stereo not given)", "manual score": 0}, {"compound": "CC1(C)Cc2ccccc2-c2nnc(SCC(=O)N3CCN(c4ccccc4)CC3)n21", "manual score": 0}, {"compound": "CCCC(=O)Nc1ccccc1N1CCN(C(=O)c2ccccc2)CC1", "manual score": "-1 (active)"}, {"compound": "CCCCCCCC1CC(CSC(=N)N)OC1=O", "note": "(stereo not given)", "manual score": 0}, {"compound": "CCC(=O)N1CCN(c2ccccc2NC(=O)COc2cccc(C)c2)CC1", "manual score": "-1 (active)"}, {"compound": "CCC(CC)c1nnc(NC(=O)c2ccc3ccccc3n2)s1", "manual score": "1 (active)"}, {"compound": "COc1cc(/C=C(/C#N)c2ccc(F)cc2)ccc1OCc1ccc(C(=O)O)o1", "manual score": "-1 (active)"}, {"compound": "C=CCn1c(=S)[nH]c2nc3c(cc2c1=O)CCCC3", "manual score": "1 (active)"}, {"compound": "CC(C)(C)CC(C)(C)NCC(O)COc1c(F)cc(Br)cc1F", "note": "(stereo not given)", "manual score": 4}, {"compound": "CCNC(=S)N/N=C1\\CCCCc2ccccc21", "manual score": 0.5}, {"compound": "COc1ccccc1CNC(=O)c1c(N)n(CCCN2CCOCC2)c2nc3ccccc3nc12", "manual score": 0}, {"compound": "S=c1[nH]nc(COc2ccccc2)n1C1CCCCC1", "manual score": "1 (active)"}, {"compound": "CCC1(c2ccc(Cl)cc2)NC(=S)N(c2ccccc2)N1", "note": "(stereo not given)", "manual score": "1 (active)"}, {"compound": "CCOC(=O)CSC1=C(C#N)C(=O)NC(c2ccc(OC)c(OC)c2)S1", "note": "(stereo not given)", "manual score": 0}, {"compound": "CC(NC(=O)COc1ccccc1)C(=O)NC1=NCCS1", "note": "(stereo not given)", "manual score": 0}, {"compound": "O=C(NC(=S)Nc1ccccc1Cl)c1csnn1", "manual score": "1 (active)"}, {"compound": "CCOc1ccc(-n2c(SC(C)C(=O)OC)nc3c(c2=O)SCC3)cc1", "note": "(stereo not given)", "manual score": "-1 (active)"}, {"compound": "O=C(NC(=S)N1CCN(c2c(Cl)cccc2[N+](=O)[O-])CC1)c1cccs1", "manual score": "1 (active)"}, {"compound": "CNC(=S)N/N=C(\\C)c1ccc(C)c(C)c1", "manual score": 0.5}, {"compound": "Cc1ccc(/C=N\\NC(=O)c2cc([N+](=O)[O-])cc([N+](=O)[O-])c2)o1", "manual score": "1 (active)"}, {"compound": "COC(=O)c1ccc(NC(=S)NC(=O)c2c(Cl)cnn2C)cc1", "manual score": "1 (active)"}, {"compound": "CCNc1ccc2noc3c2c1C(=O)c1ccccc1-3", "manual score": 0}, {"compound": "CCN(c1ccc2c(c1)OCO2)S(=O)(=O)c1cc(Br)cc2c1N(C(=O)C1CC1)CC2", "manual score": 0}, {"compound": "COC(=O)[C@H](CC(C)C)NC(=O)Nc1ccc2c(c1)OCCO2", "manual score": 0}, {"compound": "CC1CCCN(S(=O)(=O)c2ccc(C(=O)Nc3nnc(-c4ccccc4Cl)o3)cc2)C1", "note": "(stereo not given)", "manual score": "1 (active)"}, {"compound": "O=S(=O)(c1ccc(Cl)c(F)c1)N1CCC(c2nc(-c3ccncc3)no2)CC1", "manual score": 0}, {"compound": "CC1=C(C)C(c2ccccc2)NC(=S)N1", "note": "(stereo not given)", "manual score": 0}, {"compound": "CCOC(=O)c1c(NS(=O)(=O)Cc2ccccc2)sc2c1CCCC2", "manual score": "1 (active)"}, {"compound": "O=C(C[n+]1cc(-c2ccccc2)n2c1CCC2)OCc1ccccc1", "manual score": 0}, {"compound": "Cn1nc(C(F)(F)F)c2cc(NC(=O)OCc3ccc(F)cc3)sc21", "manual score": 0}, {"compound": "CNC(=S)N=Nc1c(O)[nH]c2ccc(C(C)C)cc12", "manual score": "1 (active)"}, {"compound": "CCNC(=O)NC(=O)COC(=O)CCCSc1nc2ccccc2[nH]1", "manual score": 0}]}]}
